For 16 targets, log2 fold change results are on record in the supplement of paper PMC10849652.

About 8,800 targets were measured; listed, in parts, are those with a hit and a random draw of the rest. About 0.5% of all pairs of compound and target were hits. Values without a mark were called inactive.

Holding throughout (assay): log2 fold change, soluble protein after heating vs DMSO (PISA); higher = thermal stabilisation; K562 lysate, 10 uM; active = over 0.2 and 3.5 SD of the protein, either way, in both replicates (recomputed)
Compound in one assay: CS(=O)(=O)CCNCc1ccc(-c2ccc3ncnc(Nc4ccc(OCc5cccc(F)c5)c(Cl)c4)c3c2)o1 [lapatinib]
In a few lines: (§1)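 Following dounce homogenisation of K562 pellets in PBS pH 7.4 with 1 mM MgCl2, crude extract at 1 mg/mL protein was incubated for 30 min with 10 μM compound. Aliquots were then heated for 3 min over 48°C-58°C and pooled, NP-40 was added to 0.5% at 4°C, and soluble protein was recovered as the supernatant at 21,000xg for 90 min. Channel-sum-equalised TMTpro 16plex LC-MS/MS quantified this protein. Each value, from duplicates, is a log-two fold change in thermal stability relative to solvent controls.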

Compound in another assay: CS(=O)(=O)N1CCN(Cc2cc3nc(-c4cccc5[nH]ncc45)nc(N4CCOCC4)c3s2)CC1 [pictilisib]
In a few lines:
as §1

Compound in the next assay: C[C@@H](Oc1cc(-c2cnn(C3CCNCC3)c2)cnc1N)c1c(Cl)ccc(F)c1Cl [crizotinib]
In a few lines: as §1

Compound in assay [1]: C[C@H](C1=CC=C(C=C1)C(=O)NC2=C3C=CNC3=NC=C2)N
An outline of the steps:
as §1

Compound in the next assay: C[C@H](Nc1ncnc2nc[nH]c12)c1cc2cccc(Cl)c2c(=O)n1-c1ccccc1 [duvelisib]
In a few lines: as §1

Compound in a further assay: Cc1cc(Nc2cc(CN3CCOCC3)c3nc(C)c(Cc4ccc(Cl)cc4F)n3n2)n[nH]1 [gandotinib]
In a few lines: as §1

Compound in another assay: Cc1cc(Nc2cc(N3CCN(C)CC3)nc(Sc3ccc(NC(=O)C4CC4)cc3)n2)n[nH]1 [tozasertib]
In a few lines: as §1

Compound in a further assay: Cc1ccc(-n2nc(C(C)(C)C)cc2NC(=O)Nc2ccc(OCCN3CCOCC3)c3ccccc23)cc1 [doramapimod]
An outline of the steps: as §1

Compound in another assay: Cc1ccc(NC(=O)c2ccc(CN3CC[C@H](N(C)C)C3)c(C(F)(F)F)c2)cc1Nc1nccc(-c2cncnc2)n1 [bafetinib]
An outline of the steps: as §1

Compound in assay [2]: Cc1cccc(CC(=O)N2CCc3c2ccc(-c2cn(C)c4ncnc(N)c24)c3F)n1
In a few lines: as §1

UniProt P29373, sequence (P29373 whole entry, looked up): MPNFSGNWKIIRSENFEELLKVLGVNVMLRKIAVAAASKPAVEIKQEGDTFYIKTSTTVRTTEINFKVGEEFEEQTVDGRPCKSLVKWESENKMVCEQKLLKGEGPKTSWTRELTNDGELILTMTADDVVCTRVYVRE
UniProt Q9BY43, sequence (Q9BY43 whole entry, looked up): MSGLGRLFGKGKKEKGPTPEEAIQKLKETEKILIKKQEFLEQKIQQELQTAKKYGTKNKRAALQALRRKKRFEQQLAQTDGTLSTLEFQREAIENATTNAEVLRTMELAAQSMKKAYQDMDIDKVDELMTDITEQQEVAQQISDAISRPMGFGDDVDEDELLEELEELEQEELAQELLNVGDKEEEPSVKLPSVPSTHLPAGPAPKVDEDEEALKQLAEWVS
UniProt Q14008, sequence (Q14008 whole entry, looked up): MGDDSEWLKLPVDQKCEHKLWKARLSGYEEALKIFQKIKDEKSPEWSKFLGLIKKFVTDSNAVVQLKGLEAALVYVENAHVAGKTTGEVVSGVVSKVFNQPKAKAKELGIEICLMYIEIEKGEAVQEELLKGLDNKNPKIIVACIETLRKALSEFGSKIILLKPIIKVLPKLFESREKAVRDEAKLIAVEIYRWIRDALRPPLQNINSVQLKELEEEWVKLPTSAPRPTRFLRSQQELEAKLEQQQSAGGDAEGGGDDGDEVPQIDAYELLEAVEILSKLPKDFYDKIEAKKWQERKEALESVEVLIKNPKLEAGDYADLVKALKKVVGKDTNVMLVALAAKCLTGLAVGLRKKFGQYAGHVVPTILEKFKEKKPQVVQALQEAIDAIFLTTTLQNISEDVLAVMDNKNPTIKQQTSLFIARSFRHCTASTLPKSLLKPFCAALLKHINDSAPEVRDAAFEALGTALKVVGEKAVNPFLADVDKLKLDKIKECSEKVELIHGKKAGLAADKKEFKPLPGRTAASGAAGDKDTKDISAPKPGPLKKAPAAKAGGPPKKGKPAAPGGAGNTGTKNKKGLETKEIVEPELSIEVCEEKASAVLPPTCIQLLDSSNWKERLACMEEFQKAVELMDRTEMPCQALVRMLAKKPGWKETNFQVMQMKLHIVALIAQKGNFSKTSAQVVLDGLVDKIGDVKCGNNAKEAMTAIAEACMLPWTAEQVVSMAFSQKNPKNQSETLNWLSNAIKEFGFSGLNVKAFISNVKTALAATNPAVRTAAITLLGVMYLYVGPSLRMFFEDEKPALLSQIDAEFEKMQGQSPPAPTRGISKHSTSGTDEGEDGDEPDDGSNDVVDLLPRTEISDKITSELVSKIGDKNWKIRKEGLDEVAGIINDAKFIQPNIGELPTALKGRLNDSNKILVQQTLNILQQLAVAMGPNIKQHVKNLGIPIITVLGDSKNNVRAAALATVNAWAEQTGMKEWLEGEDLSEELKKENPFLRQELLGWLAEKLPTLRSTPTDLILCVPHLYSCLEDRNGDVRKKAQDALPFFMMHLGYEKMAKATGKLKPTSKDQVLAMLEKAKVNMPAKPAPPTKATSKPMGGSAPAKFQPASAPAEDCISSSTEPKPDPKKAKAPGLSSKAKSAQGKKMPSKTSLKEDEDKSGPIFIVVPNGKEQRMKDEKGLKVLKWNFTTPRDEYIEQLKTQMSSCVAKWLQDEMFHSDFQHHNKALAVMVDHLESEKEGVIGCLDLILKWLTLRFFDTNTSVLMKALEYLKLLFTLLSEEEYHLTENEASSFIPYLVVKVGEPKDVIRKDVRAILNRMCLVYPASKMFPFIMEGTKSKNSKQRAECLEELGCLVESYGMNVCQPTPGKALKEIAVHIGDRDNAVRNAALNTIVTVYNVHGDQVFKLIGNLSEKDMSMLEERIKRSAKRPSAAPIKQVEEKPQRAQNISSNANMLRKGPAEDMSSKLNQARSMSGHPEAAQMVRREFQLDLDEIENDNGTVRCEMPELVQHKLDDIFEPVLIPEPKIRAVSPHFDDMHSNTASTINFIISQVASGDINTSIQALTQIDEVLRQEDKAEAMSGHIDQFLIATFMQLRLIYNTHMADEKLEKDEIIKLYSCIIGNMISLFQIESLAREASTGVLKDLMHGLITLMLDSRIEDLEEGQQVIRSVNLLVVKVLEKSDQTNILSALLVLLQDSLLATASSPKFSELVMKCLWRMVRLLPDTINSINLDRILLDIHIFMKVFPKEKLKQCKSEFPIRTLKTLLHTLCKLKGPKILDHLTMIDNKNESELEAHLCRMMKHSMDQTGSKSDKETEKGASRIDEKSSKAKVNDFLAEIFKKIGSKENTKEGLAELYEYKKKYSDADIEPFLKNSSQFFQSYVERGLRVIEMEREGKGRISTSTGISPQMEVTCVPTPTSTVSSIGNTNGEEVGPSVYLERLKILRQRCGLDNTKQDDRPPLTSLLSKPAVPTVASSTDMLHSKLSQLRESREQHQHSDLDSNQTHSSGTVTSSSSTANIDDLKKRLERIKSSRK
UniProt P67870, sequence (P67870 whole entry, looked up): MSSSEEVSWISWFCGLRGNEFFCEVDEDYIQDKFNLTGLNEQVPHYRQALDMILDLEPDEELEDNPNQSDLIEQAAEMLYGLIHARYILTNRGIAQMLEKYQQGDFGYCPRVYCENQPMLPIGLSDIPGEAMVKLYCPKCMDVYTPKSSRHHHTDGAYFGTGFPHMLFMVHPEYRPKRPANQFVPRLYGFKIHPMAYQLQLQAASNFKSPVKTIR
UniProt Q8TB03, sequence (Q8TB03 whole entry, looked up): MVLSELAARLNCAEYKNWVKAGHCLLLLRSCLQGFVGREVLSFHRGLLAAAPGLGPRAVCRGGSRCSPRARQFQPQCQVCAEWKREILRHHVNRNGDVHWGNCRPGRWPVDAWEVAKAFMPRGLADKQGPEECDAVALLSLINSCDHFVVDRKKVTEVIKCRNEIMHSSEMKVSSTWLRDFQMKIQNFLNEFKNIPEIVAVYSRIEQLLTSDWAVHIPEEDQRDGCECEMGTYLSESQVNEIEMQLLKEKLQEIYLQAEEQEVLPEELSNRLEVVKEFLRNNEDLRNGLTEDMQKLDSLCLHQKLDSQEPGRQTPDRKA
UniProt P00374, sequence (P00374 whole entry, looked up): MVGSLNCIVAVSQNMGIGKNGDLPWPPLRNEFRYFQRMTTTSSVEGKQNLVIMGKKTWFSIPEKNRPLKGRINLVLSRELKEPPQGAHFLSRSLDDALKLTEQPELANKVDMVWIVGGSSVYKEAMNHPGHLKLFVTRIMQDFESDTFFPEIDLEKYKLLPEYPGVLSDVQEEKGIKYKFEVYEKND
UniProt Q86Y56, sequence (Q86Y56 whole entry, looked up): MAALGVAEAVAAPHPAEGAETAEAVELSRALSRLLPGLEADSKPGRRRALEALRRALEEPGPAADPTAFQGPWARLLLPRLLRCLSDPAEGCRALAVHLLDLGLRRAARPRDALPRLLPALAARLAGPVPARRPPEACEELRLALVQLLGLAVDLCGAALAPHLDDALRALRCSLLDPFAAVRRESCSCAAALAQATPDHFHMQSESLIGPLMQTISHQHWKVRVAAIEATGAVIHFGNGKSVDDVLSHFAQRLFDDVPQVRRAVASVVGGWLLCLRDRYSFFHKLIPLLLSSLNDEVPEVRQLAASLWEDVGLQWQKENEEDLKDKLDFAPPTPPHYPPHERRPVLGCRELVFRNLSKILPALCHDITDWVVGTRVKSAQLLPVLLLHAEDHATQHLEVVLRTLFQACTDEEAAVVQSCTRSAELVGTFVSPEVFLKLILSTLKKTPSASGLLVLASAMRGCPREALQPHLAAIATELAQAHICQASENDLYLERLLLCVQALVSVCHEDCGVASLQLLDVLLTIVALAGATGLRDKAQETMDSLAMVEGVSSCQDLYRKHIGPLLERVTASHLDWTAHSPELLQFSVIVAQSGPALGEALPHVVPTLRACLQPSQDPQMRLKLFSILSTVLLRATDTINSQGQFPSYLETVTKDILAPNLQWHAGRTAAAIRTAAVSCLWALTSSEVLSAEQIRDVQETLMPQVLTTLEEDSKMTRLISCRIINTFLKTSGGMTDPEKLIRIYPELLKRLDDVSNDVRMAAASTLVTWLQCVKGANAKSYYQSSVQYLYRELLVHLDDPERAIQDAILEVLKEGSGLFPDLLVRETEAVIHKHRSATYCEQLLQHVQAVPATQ
UniProt O96017, sequence (O96017 whole entry, looked up): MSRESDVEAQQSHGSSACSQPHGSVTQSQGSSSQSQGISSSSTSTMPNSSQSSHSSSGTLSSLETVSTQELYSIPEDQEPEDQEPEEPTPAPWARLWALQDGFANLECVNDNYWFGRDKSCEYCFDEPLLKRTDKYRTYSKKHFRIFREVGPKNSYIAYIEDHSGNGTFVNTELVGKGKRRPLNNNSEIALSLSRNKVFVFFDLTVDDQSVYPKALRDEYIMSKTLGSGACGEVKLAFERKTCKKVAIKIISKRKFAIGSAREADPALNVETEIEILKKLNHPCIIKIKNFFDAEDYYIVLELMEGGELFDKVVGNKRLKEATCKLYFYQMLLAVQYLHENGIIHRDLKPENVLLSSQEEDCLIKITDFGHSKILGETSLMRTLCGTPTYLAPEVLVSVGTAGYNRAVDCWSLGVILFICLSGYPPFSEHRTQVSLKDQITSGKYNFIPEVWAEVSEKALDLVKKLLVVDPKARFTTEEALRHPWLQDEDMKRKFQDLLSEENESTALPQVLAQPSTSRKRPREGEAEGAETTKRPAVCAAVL
UniProt O75208, sequence (O75208 whole entry, looked up): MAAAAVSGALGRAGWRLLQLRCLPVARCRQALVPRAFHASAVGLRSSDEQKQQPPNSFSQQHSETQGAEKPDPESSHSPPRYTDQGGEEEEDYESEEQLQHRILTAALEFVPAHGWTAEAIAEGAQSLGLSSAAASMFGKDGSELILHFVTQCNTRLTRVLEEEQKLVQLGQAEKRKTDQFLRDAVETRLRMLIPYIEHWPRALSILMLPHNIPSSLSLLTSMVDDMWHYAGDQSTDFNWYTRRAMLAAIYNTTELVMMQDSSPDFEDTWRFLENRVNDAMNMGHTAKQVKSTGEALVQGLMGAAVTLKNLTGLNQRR
UniProt Q8WXC6, sequence (Q8WXC6 whole entry, looked up): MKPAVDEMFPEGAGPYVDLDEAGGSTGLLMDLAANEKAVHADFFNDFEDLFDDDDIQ

As for CHEK2 (UniProt O96017), the log2 fold change with lapatinib was 0.08; with pictilisib, -0.012; in the assay with crizotinib, 0.069; in assay [1], -0.011; with duvelisib it was 0.002; with gandotinib, -0.019. Also, the log2 fold change with tozasertib is 0.039; in the assay with doramapimod it was 0.018; with bafetinib, -0.046; in [2] it was -0.008.
Take CSNK1G3 isoform 4 (UniProt Q9Y6M4): the log2 fold change with lapatinib was -0.035.
For the target CKAP5 (UniProt Q14008), the log2 fold change is 0.001 with lapatinib; 0.013 with pictilisib; -0.017 with crizotinib; 0.004 in assay [1]; 0.001 with duvelisib; -0.053 in the assay with gandotinib. In addition, the log2 fold change with tozasertib was 0.01; with doramapimod it was 0.011; in the assay with bafetinib, 0.005; in [2], 0.015.
For DNAAF5 (UniProt Q86Y56), the log2 fold change was -0.03 with lapatinib; -0.008 in the assay with pictilisib; -0.104 with crizotinib; 0.016 in assay [1]; 0.021 with duvelisib; -0.147 with gandotinib. Besides, the log2 fold change in the assay with tozasertib was -0.055; with doramapimod, 0.024; in the assay with bafetinib it was -0.066; in assay [2], 0.027.
Turning to COQ9 (UniProt O75208), the log2 fold change with lapatinib was -0.033; in the assay with pictilisib, -0.021; with crizotinib, 0.014; in assay [1], 0.055; with duvelisib, -0.052; in the assay with gandotinib, -0.12. The log2 fold change with tozasertib was 0.02; with doramapimod, -0.055; with bafetinib, 0.032; in assay [2], 0.019.
Regarding CRABP2 (UniProt P29373), the log2 fold change in the assay with lapatinib is -0.008; with pictilisib it was -0.026; in the assay with crizotinib it was -0.025; in [1] it was 0.041; in the assay with duvelisib it was -0.056; in the assay with gandotinib, 0.091. Also, the log2 fold change in the assay with tozasertib was 0.241; with doramapimod, 0.078; in the assay with bafetinib, 0.014; in [2], -0.138.
CXorf38 (UniProt Q8TB03): the log2 fold change in the assay with lapatinib was -0.05; with pictilisib it was -0.017; with crizotinib, -0.019; in assay [1] it was -0.039; in the assay with duvelisib, 0.013; in the assay with gandotinib, 0.037. Besides, the log2 fold change was 0.037 in the assay with tozasertib, 0.013 with doramapimod, -0.018 with bafetinib and -0.033 in assay [2].
For the target CSNK2B (UniProt P67870), the log2 fold change with lapatinib is -0.052; in the assay with pictilisib, 0.023; with crizotinib, -0.073; in assay [1] it was 0.027; with duvelisib it was -0.053; with gandotinib, 0.016. For the same target, the log2 fold change is 0.004 with tozasertib, 0.022 in the assay with doramapimod, 0.064 with bafetinib and -0.05 in assay [2].
With CWC22 (UniProt Q9HCG8), the log2 fold change is 0.059 with lapatinib; -0.027 with pictilisib; -0.051 with crizotinib; 0.46 (active) in assay [1]; 0.011 with duvelisib; -0.207 with gandotinib. In addition, the log2 fold change with tozasertib was 0.072; in the assay with doramapimod, -0.019; with bafetinib, -0.088; in [2] it was -0.109.
As for COPS9 (UniProt Q8WXC6), the log2 fold change in the assay with lapatinib is 0.148.
Regarding DARS (UniProt P14868), the log2 fold change was 0.002 with lapatinib; 0 with pictilisib; -0.033 with crizotinib; -0.036 in [1]; 0 in the assay with duvelisib; -0.081 with gandotinib. Besides, the log2 fold change in the assay with tozasertib was 0.011; with doramapimod, 0.015; with bafetinib, -0.011; in assay [2] it was 0.008.
Consider CNOT6L (UniProt Q96LI5), for which the log2 fold change in the assay with lapatinib is -0.03; in the assay with pictilisib it was -0.042; in the assay with crizotinib it was -0.076; in assay [1], -0.251; with duvelisib it was -0.001; in the assay with gandotinib it was 0.065. Besides, the log2 fold change was 0.064 in the assay with tozasertib, 0.012 with doramapimod, -0.1 in the assay with bafetinib and 0.114 in [2].
DHFR (UniProt P00374): the log2 fold change with lapatinib was -0.012; in the assay with pictilisib, -0.069; with crizotinib, -0.054; in assay [1] it was 0.04; with duvelisib, -0.015; with gandotinib, -0.099. Moreover, the log2 fold change is 0.022 with tozasertib, 0.011 in the assay with doramapimod, -0.047 in the assay with bafetinib and -0.077 in [2].
Take COASY isoform 2 (UniProt Q13057): the log2 fold change was -0.01 in the assay with lapatinib; 0.021 in the assay with pictilisib; -0.084 in the assay with crizotinib; -0.072 in [1]; 0.004 with duvelisib; 0.009 with gandotinib. The log2 fold change was -0.022 with tozasertib, -0.007 in the assay with doramapimod, -0.043 with bafetinib and 0.029 in assay [2].
For the target CHMP4A isoform 2 (UniProt Q9BY43), the log2 fold change in the assay with lapatinib was 0.009; in the assay with pictilisib, 0.022; with crizotinib it was -0.047; in assay [1], -0.227 (active); with duvelisib, -0.001; with gandotinib, 0.182. The log2 fold change with tozasertib was -0.01; in the assay with doramapimod, 0.054; with bafetinib, -0.036; in assay [2] it was 0.18.
For the target CSPP1 (UniProt Q1MSJ5), the log2 fold change is -0.103 in the assay with lapatinib; -0.176 in the assay with pictilisib; 0.013 with crizotinib; 0.031 in assay [1]; -0.089 in the assay with duvelisib; 0.056 in the assay with gandotinib. The log2 fold change was -0.04 with tozasertib, 0.018 with doramapimod, -0.013 in the assay with bafetinib and -0.002 in assay [2].
